Test results as given in PubChem BioAssay (NCATS).
Where “and” joins values, the source holds several entries; their conditions need not be identical. Identical values can stand only once. Unmarked numbers belong to inactive results. Results filed as inconclusive are left out. A call without a number means that no potency is given here. Calls of active or inactive are those of the source. Unless noted, calls come from the whole dose curve; as a rule, active = well fitted curve in the direction sought with a large enough effect; inconclusive = small, poorly fitted or top-dose-only effect, or another doubt; inactive = no such curve, though single readings can be large; an effect the other way counts as inactive or inconclusive.

How the values were obtained:
[1] = Stat Signaling Pathway (AID 446; active = well fitted curve in either direction with a large enough effect, not every such curve was filed as active;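 note: ME-180 cervical cancer cells given 40 pM IL-6 alongside compound; SIE-controlled beta-lactamase reporter measured as 460/530 nm FRET emission ratio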); conditions: ME-180 (cervical carcinoma) SIE beta-lactamase reporter, IL-6 stimulated, 5 h
Outline: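 Emission at 460 and 530 nm (excitation 405 nm) reports SIE-controlled beta-lactamase in ME-180 cells. Cells received compound with 40 pM IL-6 for 5 hrs at 37 C; data scaled between 300 pM IL-6 and 125 nM JAK-inhibitor controls.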

[2] = target: Mitogen-activated protein kinase 10 (Mus musculus) (UniProt Q61831); assay: JNK3 AlphaScreen Assay (AID 530; active = well fitted curve in either direction with a large enough effect, not every such curve was filed as active;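 note: kinase came from lysate of stimulated human HepG2 cells; signal reports phosphorylation of biotinylated GST-cJun 1-79 at Ser73 with 10 µM ATP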); conditions: JNK3 lysate, c-Jun phosphorylation; series mostly up to 57.1 µM
Outline: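 Kinase buffer: 20 mM Tris-HCl pH 7.6, 10 mM MgCl2, 1 mM DTT, 0.1 mM Na3VO4, 0.01% Tween-20; ATP 10 uM. Substrate biotin-GST-cJun(1-79), enzyme from activated HepG2 lysates. Detection by Ser73 phospho-antibody AlphaScreen.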

[3] = target: 3',5'-cyclic-AMP phosphodiesterase 4B (Homo sapiens) (UniProt Q07343); assay: qHTS Assay for Inhibitors of PDE-IV (AID 607; active = well fitted activation curve with a large enough effect in the main read-out, with a control signal flat, not every such curve was filed as active); conditions: HEK293 ACTOne CNG channel cells, membrane potential fluorescence; series mostly up to 22.9 µM
Outline: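 The readout is membrane depolarisation from a cAMP-sensing CNG channel, detected with a potential dye at ex 535/em 590. Cells were HEK293-derived (endogenous PDE-IV) at 1000 cells/well, titrated up to 22.9 uM final.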

[4] = target: Guanine nucleotide-binding protein G(i) subunit alpha-1 (Homo sapiens) (UniProt P63096); assay: qHTS Assay for Inhibitors of RGS12 GoLoco Motif Activity (Green Fluorophore) (AID 879); conditions: Galphai1/FITC-RGS12 GoLoco peptide, fluorescence polarization; series mostly up to 57.1 µM;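 note: negative values mean loss of peptide binding seen as reduced polarization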
Outline: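 A drop in FITC polarization marked displacement of the FITC-tagged RGS12 GoLoco peptide (10 nM) from Gαi1 (50 nM). Compounds were incubated 10 min at room temperature in Tris pH 7.5 buffer containing 150 mM NaCl, 0.1 mM GDP and 0.05% NP40; unlabeled peptide titration served as control.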

[5] = target: Glucocorticoid receptor (Homo sapiens) (UniProt P04150); assay: GR-GFP Redistribution (AID 450;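 active = compounds whose dose series gives a full or clear partial fitted curve of increased nuclear translocation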; note: potency is the fitted concentration of half-maximal effect); conditions: U2OS GR-GFP nuclear translocation, laser cytometry, 2 h
[6] = Cell Viability - HUV-EC-C (AID 542); conditions: HUV-EC-C endothelial cell viability, qHTS; series mostly up to 92.2 µM;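 note: cells exposed to compound for 40 hours; nearly all actives have a fitted effect of over 35% in size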
Outline: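 Luminescent ATP read-out (CellTiter-Glo, 20 min room temperature) after 40 hr compound treatment of HUV-EC-C cells at 37 °C. Concentration-response data fitted with the standard Hill equation to give AC50; tamoxifen and doxorubicin served as positive controls.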

[7] = Cell Viability - H-4-II-E (AID 543); conditions: H-4-II-E rat hepatoma viability; series mostly up to 92.2 µM;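 note: cells exposed to compound for 40 hours; nearly all actives have a fitted effect of over 35% in size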; note: potency is the fitted concentration of half-maximal effect
Outline: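 qHTS, rat hepatoma H-4-II-E, 1500 cells/well; 40 hr compound exposure, 37 °C; CellTiter-Glo ATP luminescence after 20 min RT; AC50 by standard Hill fit.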

[8] = Cell Viability - SH-SY5Y (AID 544); conditions: SH-SY5Y neuroblastoma cell viability; series mostly up to 92.2 µM;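 note: cells exposed to compound for 40 hours; nearly all actives have a fitted effect of over 55% in size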
Outline: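 SH-SY5Y, 1500 cells/well, 5 hr pre-incubation 37 °C; cpd 40 hr 37 °C; CellTiter-Glo 20 min RT; luminescence (ATP) read. qHTS concentration-response, Hill fit → AC50. Tamoxifen, doxorubicin as positive controls.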

[9] = Cellular Toxicity (caspase-3) HepG2 (AID 654); conditions: HepG2 caspase-3 activation, luminescence; series mostly up to 92.2 µM;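 note: cells exposed to compound for 16 hours before reading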
Outline: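 Luminescent Caspase-Glo 3/7 readout after 16 hr compound exposure of human hepatocellular carcinoma HepG2 cells at 37 °C; qHTS concentration-response, normalized DMSO = 0%, 100 uM tamoxifen = 100%; AC50 by standard Hill equation.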

[10] = Cellular Toxicity (caspase-3) Jurkat (AID 655); conditions: Jurkat caspase-3 activation, luminescence; series mostly up to 92.2 µM;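 note: cells exposed to compound for 16 h at 37 °C before reading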
Outline: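 Jurkat cells (5000/well) in complete medium exposed 16 h at 37 C; caspase-3/7 activity read by Caspase-Glo luminescence after 20 min at room temperature. Normalized to DMSO and 100 uM tamoxifen; AC50 from Hill fits.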

[11] = Cellular Toxicity (caspase-3) HUV-EC-C (AID 656); conditions: HUV-EC-C cells, caspase-3 activation (apoptosis), vehicle = 0, 100 µM tamoxifen = 100%; series mostly up to 92.2 µM
Outline: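 HUV-EC-C cells (1000/well) in complete medium, compound-treated 16 h at 37 °C; caspase-3/7 activity read by Caspase-Glo 3/7 luminescence. Normalized to DMSO (basal) and 100 uM tamoxifen (100%); AC50 from Hill-equation concentration-response fits.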

[12] = Cellular Toxicity (caspase-3) SHSY5Y (AID 657); conditions: SH-SY5Y caspase-3 activation, DMSO zero, 10 µM staurosporine = 100%; series mostly up to 91.7 µM
Outline: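 SH-SY5Y human neuroblastoma cells, 1500/well, exposed to compound for 16 hours at 37 °C in complete medium. Caspase-3/7 activity read by Caspase-Glo luminescence after 1 hr at room temperature, normalized to DMSO and 10 uM staurosporine; AC50 from Hill fit.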

[13] = Cellular Toxicity (caspase-3) BJ (AID 658); conditions: BJ fibroblasts, luminescence, normalized: DMSO 0%, staurosporine 100%; series mostly up to 91.7 µM
Outline: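 Caspase-Glo 3/7 luminescence, read 1 hr after reagent at room temperature, in normal BJ fibroblasts exposed 16 hours at 37 °C. AC50 values from Hill-equation concentration-response, scaled between DMSO basal and 10 uM staurosporine as 100%.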

[14] = Cellular Toxicity (caspase-3) MRC-5 (AID 659); conditions: MRC-5 cells, luminescence; Potency: caspase-3 activation; series mostly up to 91.7 µM
Outline: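 Luminescent Caspase-Glo 3/7 read-out (1 h, room temperature) after a 16 h, 37 °C compound exposure of MRC-5 lung fibroblasts at 1500 cells/well. Concentration-response AC50 from Hill equation; 0% DMSO, 100% 10 uM staurosporine.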

[15] = Cellular Toxicity (caspase-3) Mesangial (AID 660); conditions: mesangial cells, normalized: DMSO 0%, 100 µM tamoxifen 100%; series mostly up to 91.7 µM;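 note: cells exposed to compound for 16 h before the caspase read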
Outline: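 Luminescent Caspase-Glo 3/7 readout (aminoluciferin substrate cleavage, 20 min RT) after 16 h compound exposure at 37 °C of normal human mesangial cells. Signal increase normalized between DMSO basal and 100 uM tamoxifen; Hill-equation AC50.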

[16] = Cellular Toxicity (caspase-3) H-4-II-E (AID 663); conditions: H-4-II-E rat hepatoma, scaled: DMSO 0%, 100 µM tamoxifen 100%; series mostly up to 92.2 µM;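 note: cells exposed to compound for 16 hr before readout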
Outline: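 Caspase 3/7 activation measured by luminescent aminoluciferin substrate cleavage after 16 hr compound treatment of H-4-II-E cells in complete medium. Increase normalized between DMSO (basal) and 100 uM tamoxifen (100%); Hill-equation AC50 from concentration-response.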

[17] = Cellular Toxicity (caspase-3) Hek293 (AID 664); conditions: HEK293 caspase-3 activation, DMSO = 0%, 100 µM tamoxifen = 100%; series mostly up to 92.2 µM;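 note: cells exposed to compound for 16 h at 37 °C before readout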
Outline: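 Luminescent Caspase-Glo 3/7 readout (aminoluciferin release) in HEK293 cells after 16 h compound treatment, 37 °C. Normalization: DMSO = basal, 100 uM tamoxifen = 100% stimulation. Concentration-response fitted with standard Hill equation for AC50.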

[18] = Cellular Toxicity (caspase-3) N2a (AID 665); conditions: N2a cells, luminescence, normalized: DMSO 0%, 10 µM staurosporine 100%; series mostly up to 92.2 µM;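 note: compound exposure lasted 16 h at 37 °C before readout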
Outline: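 Luminescent Caspase-Glo 3/7 readout in N2a mouse neuroblastoma cells after 16 h compound exposure at 37 °C. Signal scaled to DMSO (basal) and 10 uM staurosporine (100%). Concentration-response fitted with Hill equation for AC50.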

[19] = Cellular Toxicity (caspase-3) NIH 3T3 (AID 666); conditions: NIH 3T3 caspase-3 activation, apoptosis/toxicity, 0% DMSO, 100% is 100 µM tamoxifen; series mostly up to 92.2 µM
Outline: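 NIH 3T3, 1000 cells/well, 5 hr settle then 16 hr compound at 37°C; Caspase-Glo 3/7, 20 min RT, luminescence. DMSO = basal, 100 uM tamoxifen = 100%. Hill-equation AC50, qHTS.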

[20] = target: Cytochrome P450 2C9 (Homo sapiens) (UniProt P11712); assay: qHTS Assay for Inhibitors and Substrates of Cytochrome P450 2C9 (AID 883); conditions: recombinant CYP2C9, luciferin-H luminescence, 60 min; series mostly up to 57.1 µM; note: nearly all actives have a fitted effect of over 60% in size
Outline: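 Inhibition of CYP2C9 is scored as loss of luminescence, with 57uM sulphaphenazole defining 100% inhibition. Substrate Luciferin-H is used at 100uM, equal to its KM; enzyme at 10nM in 25mM KPO4, 60 min at 37C with NADPH regeneration.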

Glucocorticoid receptor (Homo sapiens), sequence (P04150 whole entry, looked up): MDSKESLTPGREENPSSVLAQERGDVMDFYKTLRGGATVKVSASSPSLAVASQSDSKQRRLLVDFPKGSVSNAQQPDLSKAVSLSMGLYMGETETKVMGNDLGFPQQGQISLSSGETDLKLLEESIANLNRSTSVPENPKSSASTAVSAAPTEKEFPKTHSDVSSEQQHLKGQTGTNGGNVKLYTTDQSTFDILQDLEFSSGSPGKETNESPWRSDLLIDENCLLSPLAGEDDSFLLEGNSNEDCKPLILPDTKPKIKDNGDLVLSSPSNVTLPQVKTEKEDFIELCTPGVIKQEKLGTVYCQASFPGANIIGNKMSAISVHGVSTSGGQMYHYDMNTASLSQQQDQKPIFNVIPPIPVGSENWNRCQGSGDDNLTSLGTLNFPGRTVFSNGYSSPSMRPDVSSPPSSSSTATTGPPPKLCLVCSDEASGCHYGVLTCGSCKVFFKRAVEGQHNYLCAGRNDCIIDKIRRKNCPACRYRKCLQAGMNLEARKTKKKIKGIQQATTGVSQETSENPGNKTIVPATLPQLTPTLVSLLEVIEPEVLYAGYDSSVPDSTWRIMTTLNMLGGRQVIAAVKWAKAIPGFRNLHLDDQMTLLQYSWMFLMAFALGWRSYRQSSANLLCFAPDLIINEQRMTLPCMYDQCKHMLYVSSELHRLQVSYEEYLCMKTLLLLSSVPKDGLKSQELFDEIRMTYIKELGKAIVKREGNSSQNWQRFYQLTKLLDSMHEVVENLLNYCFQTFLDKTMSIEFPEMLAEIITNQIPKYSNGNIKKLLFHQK
Guanine nucleotide-binding protein G(i) subunit alpha-1 (Homo sapiens), sequence (P63096 whole entry, looked up): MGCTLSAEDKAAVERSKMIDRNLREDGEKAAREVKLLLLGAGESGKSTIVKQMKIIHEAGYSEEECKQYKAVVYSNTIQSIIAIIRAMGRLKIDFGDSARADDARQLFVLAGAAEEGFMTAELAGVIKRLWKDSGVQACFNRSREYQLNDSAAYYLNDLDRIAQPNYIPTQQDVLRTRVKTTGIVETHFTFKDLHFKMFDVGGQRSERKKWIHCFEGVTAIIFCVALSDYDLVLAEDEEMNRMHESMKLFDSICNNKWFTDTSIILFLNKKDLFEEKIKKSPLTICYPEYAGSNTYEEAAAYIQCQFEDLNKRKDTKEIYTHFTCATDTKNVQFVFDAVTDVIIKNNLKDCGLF
3',5'-cyclic-AMP phosphodiesterase 4B (Homo sapiens), sequence (Q07343 whole entry, looked up): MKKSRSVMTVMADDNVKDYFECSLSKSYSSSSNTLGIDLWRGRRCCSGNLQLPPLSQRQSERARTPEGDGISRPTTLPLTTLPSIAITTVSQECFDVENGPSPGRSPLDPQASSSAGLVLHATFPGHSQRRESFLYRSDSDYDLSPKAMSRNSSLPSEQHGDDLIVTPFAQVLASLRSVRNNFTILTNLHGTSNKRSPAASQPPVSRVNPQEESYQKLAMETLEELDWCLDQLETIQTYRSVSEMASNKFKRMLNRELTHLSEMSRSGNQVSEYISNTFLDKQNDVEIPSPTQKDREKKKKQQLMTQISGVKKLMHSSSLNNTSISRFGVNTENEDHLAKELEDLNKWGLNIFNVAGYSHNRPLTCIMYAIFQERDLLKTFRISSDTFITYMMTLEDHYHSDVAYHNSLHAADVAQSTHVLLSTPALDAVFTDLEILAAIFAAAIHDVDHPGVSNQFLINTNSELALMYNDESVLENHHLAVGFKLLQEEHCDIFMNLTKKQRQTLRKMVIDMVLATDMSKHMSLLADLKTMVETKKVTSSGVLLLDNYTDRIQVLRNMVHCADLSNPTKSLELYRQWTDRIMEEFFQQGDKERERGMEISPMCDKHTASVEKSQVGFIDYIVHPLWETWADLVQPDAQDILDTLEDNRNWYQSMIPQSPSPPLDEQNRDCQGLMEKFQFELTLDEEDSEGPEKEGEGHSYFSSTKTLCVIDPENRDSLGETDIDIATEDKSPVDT
Cytochrome P450 2C9 (Homo sapiens), sequence (P11712 whole entry, looked up): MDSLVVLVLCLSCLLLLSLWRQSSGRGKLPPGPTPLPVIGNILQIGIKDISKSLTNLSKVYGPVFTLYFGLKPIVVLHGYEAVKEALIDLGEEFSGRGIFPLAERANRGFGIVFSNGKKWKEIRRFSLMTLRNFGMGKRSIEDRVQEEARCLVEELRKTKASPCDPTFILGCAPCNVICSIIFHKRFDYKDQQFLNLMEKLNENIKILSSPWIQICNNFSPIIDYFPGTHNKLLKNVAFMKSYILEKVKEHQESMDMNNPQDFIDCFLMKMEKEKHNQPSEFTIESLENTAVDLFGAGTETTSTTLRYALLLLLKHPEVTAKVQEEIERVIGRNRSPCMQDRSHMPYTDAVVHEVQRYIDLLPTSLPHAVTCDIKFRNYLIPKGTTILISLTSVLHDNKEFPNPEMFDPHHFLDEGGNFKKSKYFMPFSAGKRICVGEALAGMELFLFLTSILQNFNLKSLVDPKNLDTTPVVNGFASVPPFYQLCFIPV

With `CCN(CC)CCOC(=O)C1(C2CCCCC2)CCCCC1` the activity, negative = inhibition ([1]; at 17.2 µM (top of the series)) was 0.488% and 9.07%, the activity, negative = inhibition ([1]; at 38 µM (top of the series)) was -26% and the Potency [2] was “inactive”. The outcome [3] was “inactive” and the outcome [4] was “inactive”.
For `CCN(CC)CCNC(=O)c1cc(Cl)c(N)cc1OC`, the activity, negative = inhibition ([1]; at 17.2 µM (top of the series)) was 16.4% and -2.07%, the activity, negative = inhibition ([1]; at 38 µM (top of the series)) was -26.6% and the Potency [2] was “inactive”. For the same compound, the outcome [3] was “inactive” and the outcome [4] was “inactive”.
Work on `OCC(O)CN1CCN(c2ccccc2)CC1` (configuration not stated) yielded an activity, negative = inhibition ([1]; at 17.2 µM (top of the series)) of 10.1% and a Potency [5] greater than 20.6 µM.
`CN1[C@@H]2CC(OC(=O)[C@H](CO)c3ccccc3)C[C@H]1[C@@H]1O[C@@H]12` (some centres not stated) showed an activity, negative = inhibition ([1]; at 17.2 µM (top of the series)) of 3.51%.
With `CN(C)CCCN1c2ccccc2Sc2ccc(Cl)cc21` the activity, negative = inhibition ([1]; at 17.2 µM (top of the series)) was -1.56% and 4.13%, the activity, negative = inhibition ([1]; at 38 µM (top of the series)) was -20.2% and the Potency [5] was greater than 20.6 µM. For the same compound, the Potency [2] was “inactive”, the outcome [3] was “inactive” and the outcome [4] was “inactive”.
With `C#CCN(C)Cc1ccccc1` the activity, negative = inhibition ([1]; at 17.2 µM (top of the series)) was 8.61% and -2.46%, the Potency [5] was > 46 µM and > 20.6 µM and the Potency [2] was “inactive”. For the same compound, the outcome [3] was “inactive” and the outcome [4] was “inactive”.
With `O=C1O[C@H]([C@@H](O)CO)C(O)=C1O` the Potency [2] was “inactive”, the Potency [6] was “inactive” and the Potency [7] was “inactive”. For the same compound, the Potency [8] was “inactive”, the Potency [9] was “inactive” and the Potency [10] was “inactive”. For the same compound, the outcome [11] was “inactive”, the outcome [12] was “inactive” and the outcome [13] was “inactive”. For the same compound, the Potency [14] was “inactive”, the outcome [15] was “inactive” and the outcome [16] was “inactive”. For the same compound, the outcome [17] was “inactive”, the outcome [18] was “inactive” and the outcome [19] was “inactive”.
With `NC(=O)N/N=C/c1ccc([N+](=O)[O-])o1` the Potency [2] was “inactive”, the Potency [6] was “inactive” and the Potency [7] was 31.6 µM (active). The Potency [8] was “inactive”, the Potency [9] was “inactive” and the Potency [10] was “inactive”. The outcome [11] was “inactive”, the outcome [12] was “inactive” and the outcome [13] was “inactive”. The Potency [14] was “inactive”, the outcome [15] was “inactive” and the outcome [16] was “inactive”. The outcome [17] was “inactive”, the outcome [18] was “inactive” and the outcome [19] was “inactive”.
For `Cn1cc[nH]c1=S`, the activity, negative = inhibition ([1]; at 17.2 µM (top of the series)) was -3.77%, the Potency [2] was “inactive” and the outcome [3] was “inactive”.
For `NC(N)=NCCC[C@H](N)C(=O)O`, the Potency [5] was greater than 46 µM, the Potency [2] was “inactive” and the outcome [3] was “inactive”. For the same compound, the outcome [4] was “inactive” and the Potency [20] was “inactive”.
